Measured values taken from PubChem BioAssay (NCI).
Compounds without any hit were thinned out: in the full panel of roughly 83,000, 20% have a hit.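 A percent growth of 40 corresponds to 60% growth inhibition; 0 means no net growth; -100 means all cells died. Active threshold: below 10.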 The source made the active and inactive calls.

The molecules below were run on HL-60(TB) leukemia (assay: NCI-60 one-dose screen, 48 h (100 = growth as untreated, 0 = no growth, -100 = all killed)). Settings: 10 µM unless noted.
In the case of `O=C1/C(=C/C=C/c2ccco2)SC(=S)N1C1CCCCC1`, the growth is reported as 69.4% (inactive). In the case of `CC(=O)c1cc(C(=O)N2c3ccccc3Sc3ccccc32)n2c1ccc1ccccc12`, the growth is reported as 14% (inactive). With `Cc1cn(-c2cc(NC(=O)c3cncc(C#Cc4cnc5ccc(OCCCS(C)(=O)=O)nn45)c3)cc(C(F)(F)F)c2)cn1` the growth was -6.15% (active). In the case of `CCNCCOc1ccc(/C(=C(/CC)c2ccc(Cl)cc2)c2ccc(OCCCN(C)C)cc2)cc1`, the growth is reported as -61.5% (active). In the case of `CCc1nn2c(C)cc(C)nc2c1Cc1ccc(/C=C/CN2CCN(CCOCCOCCN3CCN(C/C=C/c4ccc(Cc5c(CC)nn6c(C)cc(C)nc56)cc4)CC3)CC2)cc1`, the growth is reported as -51.4% (active). For `N[C@@H](Cc1cn(-c2c3ccccc3nc3ccccc23)nn1)C(=O)O`, the growth was 95.5% (inactive). With `OC1CCN(CCCOc2c3ccc(Cl)cc3nc3c2oc2ccc(Cl)cc23)CC1` the growth was 22.4% (inactive). In the case of `COc1cc(-c2ccc3ncnc(NC(C)c4ccccc4)c3c2)cnc1OC` (stereo not drawn), the growth is reported as 43.2% (inactive). `O=C(NNc1nc2cc(F)ccc2n2c(CO)ccc12)c1cnccn1` was tested, and the growth was -27.4% (active). `CCN(CC)c1ccc(/C=N/NC(=O)c2ccc(NS(C)(=O)=O)cc2)cc1` was tested, and the growth was 3.16% (active). With `O=C(CSc1nnc(-c2ccc(Cl)cc2)n1-c1ccccc1)Nc1cccc(Cl)c1` the growth was 89.8% (inactive). `CC(C)(O)c1cncc(-c2ccc3ncc(C#N)c(N4CCc5cc(F)c(Cl)cc54)c3c2)c1` was tested, and the growth was 11.5% (inactive). With `CCCSc1nc(Nc2ccc(/C(C)=N\NC(N)=S)cc2)c(C#N)c(-c2ccccc2)n1` the growth was 64% (inactive).
